These compounds were tested against Glucose transporter (Leishmania mexicana) (UniProt O61059) (assay: ST_JUDE_LEISH: Cytotoxicity at 2uM final concentration against transgenic Leishmania Mexicana promastigotes LmGT2 that are glucose transport deficient and complemented with the L. Mexicana glucose transporter 2. Activity is measured by DNA content using SYBR green in vitro).
Type: functional

Row | SMILES | inhibition [%]
1 | CC1(C)NC(N)=NC(=N)N1OCCc1ccc(N)cc1 | 5.49
2 | COc1cc(Nc2ccnc3cc(-c4ccncc4)ccc23)cc(OC)c1OC | 9.21
3 | C=CCn1c(Sc2ccc(C#N)c([N+](=O)[O-])c2)nnc1-c1cccc(Cl)c1 | -1.95
4 | CCN(CC)/C(=N/C(=N)Nc1ccc(Br)cc1)NCCCCCCN/C(=N\C(=N)Nc1ccc(Br)cc1)N(CC)CC | -0.11
5 | CCN1CCN(C(=O)NC(C(=O)N(C)Cc2ccc(-c3ccc(C(F)(F)F)cc3)cc2)c2cccs2)C(=O)C1=O (stereo not given) | 1.3
6 | Cc1ccc(NC(=O)c2ccc3nccnc3c2)cc1OC1CCN(Cc2ccc(F)cc2)CC1 | 10.5
7 | Cc1cc(N(C)CCCN(C)C)nc(Nc2ccc(Br)cc2)n1 | 2.6
8 | CN(CCC1CCN(C(=O)/C=C/c2ccc(Cl)c(Cl)c2)CC1)C1CCC(c2c[nH]c3ccccc23)CC1 (stereo not given) | 3.97
9 | Cc1cc(O)c2c3c1C(=O)C=C1C3c3c(c(O)cc(O)c3C(=O)C1(C)C)C2=O (stereo not given) | -3.43
10 | CCN1CCC(NCc2ccc(-c3ccc(Cl)s3)cc2)CC1 | -1.7
11 | CCOC(=O)/C(=N\OC(C(=O)OC(C)(C)C)c1ccccc1)c1csc(NC(c2ccccc2)(c2ccccc2)c2ccccc2)n1 (stereo not given) | 0.99
12 | CSc1ccc2nccc(Nc3ccc(Oc4ccccc4)cc3)c2c1 | 1.56
13 | CCCCCCNCCOc1ccc(-c2nc(-c3ccccc3)c(-c3ccccc3)[nH]2)cc1 | 1.62
14 | CCN(CC)CCN(Cc1ccc(-c2ccc(Br)cc2)cc1)C(=O)Cn1c(CCc2cccc(F)c2F)nc(=O)c2ccccc21 | 6.05
15 | COc1ccc(Cn2c(SCc3ccc(C)cc3)nc3cc(OC)c(OC)cc3c2=N)cc1Cl | -2.37
16 | Cc1cc(NC(=O)NCCN2CCC(NS(=O)(=O)c3ccccc3F)CC2)c2ccccc2n1 | 0.24
17 | COc1ccc(OC)c(C=NNc2nc3ccccc3[nH]2)c1 | 3.34
18 | Nc1nc(N)c2c(ccc3c2ccn3Cc2ccccc2)n1 | 86.1
19 | CCN(CC)CCN(Cc1ccc(-c2ccc(C(F)(F)F)cc2)cc1)C(=O)Cn1c(CCc2cc(F)cc(F)c2F)nc(=O)c2ccccc21 | -0.7
20 | Nc1ccnc(N2CCC(CCOc3ccnc4cc(Cl)ccc34)CC2)c1 | 6.6

Row | SMILES | inhibition [%]
21 | COc1cc(-c2[nH]c(-c3ccc(OCCN(C)C)cc3)cc2-c2ccncc2)ccc1Cl | 1.76
22 | COc1ccc2nc(C)cc(NCc3cccc4ccccc34)c2c1 | -0.28
23 | COC(=O)[C@@H](NC(=O)[C@@H](Nc1ccc(C#N)c2ccccc12)C(C)(C)C)c1ccc(O)cc1 | 0.19
24 | CCn1c(-c2cc(C)on2)nc2cnc(Oc3ccc(C(=O)N4CC(=O)N(C)C4C(C)(C)C)cc3)cc21 (stereo not given) | 5.58
25 | COc1ccc2nccc([C@@H](O)CN3CCC(NC(=O)C(c4cc5ccccc5o4)N4CCN(Cc5ccccc5)CC4)CC3)c2c1 (stereo not given in full) | 0.77
26 | CCCc1cc(Cc2cnc(N)nc2N)cc(CC)c1O | 0.25
27 | COc1ccc2nccc([C@@H](O)CN3CCC(NC/C=C/c4cccnc4)CC3)c2c1 | 2.59
28 | COc1ccc2nccc([C@@H](O)CN3CCC(NC(=O)c4cc5c(F)cc(F)cc5[nH]4)CC3)c2n1 | 85.4
29 | CN1CCC(Oc2ccc(CN3CC[C@H](NC(=O)c4ccc(F)c(F)c4)C3)c3ccccc23)C1 (stereo not given in full) | 2.7
30 | CCCCCCCC1=NN2C(=N)C(=Cc3cc(Br)c(OCc4ccc(F)cc4)c(OCC)c3)C(=O)N=C2S1 | 2.47
31 | CC(C)COc1ccc(Cl)cc1Cc1ccc(-c2nc3ccc(C(F)(F)F)cc3[nH]2)o1 | 2.13
32 | CC(C)(C)NC(=O)COC(=O)c1c2c(nc3ccccc13)C(=Cc1ccc3c(c1)OCO3)CCC2 | 0.48
33 | CN(CCN(C)C(=O)NCc1ccccc1)C(=O)NCc1ccccc1 | 3.75
34 | CCCCC(CC)C(=O)C(NC(=O)[C@H](CSC(c1ccccc1)(c1ccccc1)c1ccccc1)NC(=O)OC(C)(C)C)C(=O)OC (stereo not given in full) | 3.51
35 | Cc1cccc2nc(-c3ccc(-c4ccc(NC(=O)Nc5ccsc5)cc4)cc3)[nH]c12 | -0.35
36 | O=C(Cc1cccc(Cl)c1)Nc1ccc(N2CCC(NCc3ccc4ncccc4c3)CC2)cc1 | 8.71
37 | O=C(NCCCCCN1CCC(c2c[nH]c3ccccc23)C1)Nc1ccc(Cl)c(Cl)c1 (stereo not given) | 2.22
38 | COCCNCc1cccc(-c2cc3nccc(Nc4ccc(Oc5ccccc5)cc4)c3cc2Cl)c1 | 0.83
39 | N#Cc1ccc(N(CCOc2ccc(Cl)c(F)c2)Cc2ccccc2C(F)(F)F)cc1C(F)(F)F | -1.25
40 | CCN(CCCN1CCCCC1)c1cc(C)nc(Nc2ccc(F)c(C(F)(F)F)c2)n1 | -0.24

From ChEMBL document CHEMBL3433997, “St. Jude Leishmania screening dataset” (2016)
